Assay outcomes as filed in PubChem.
CHX counter: Cycloheximide Counterscreen for Small Molecule Inhibitors of Shiga Toxin. cell reporter, cycloheximide protein synthesis inhibition counterscreen. max response, %. actives 12% (n = 300,000). AID 2314, 2010; in the data active means max response mostly above about 13%, no sharp cut-off; inactive means mostly below about 14%; further: read at 38.3 µM for the half of the compounds with a filed dose; 0% is about no effect
Giardia FBPA inh: qHTS Assay for Inhibitors of Fructose-1,6-bisphosphate Aldolase from Giardia Lamblia; purified Giardia FBPA; AID 2451, 2010; actives 0.71% (n = 290,000); Potency, µM (titrated, usually from 59.6 µM), inactives show at the highest dose activity, negative = inhibition, hits mostly inhibitors; A8B2U2; further: potency means the concentration at half of the fitted maximal effect; on the % scale 0 is the no-effect control and ±100 the full control effect; nearly all actives have a fitted effect of over 55% in size
Target sequence (A8B2U2 whole entry, looked up): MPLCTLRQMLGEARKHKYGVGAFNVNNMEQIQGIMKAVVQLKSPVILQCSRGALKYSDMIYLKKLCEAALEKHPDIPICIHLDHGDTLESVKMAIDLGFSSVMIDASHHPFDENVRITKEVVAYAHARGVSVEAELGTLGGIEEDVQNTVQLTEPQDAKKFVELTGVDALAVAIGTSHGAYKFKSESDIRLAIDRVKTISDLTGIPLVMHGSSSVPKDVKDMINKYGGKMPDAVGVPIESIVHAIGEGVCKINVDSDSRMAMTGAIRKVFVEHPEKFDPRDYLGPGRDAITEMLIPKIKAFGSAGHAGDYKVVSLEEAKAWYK
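40 nM FBPA preincubated 10 min at RT with compound (up to 57.5 uM final), then substrate plus GAPDH/TPI/NAD/arsenate coupling and diaphorase/resazurin added. Fluorescence read after 20 min at RT, 525/598 nm.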
Shiga toxin inh: A qHTS for Small Molecule Inhibitors of Shiga Toxin; Vero cells, Shiga toxin protein synthesis inhibition reporter; inhibition, % at 38.7 µM; actives 9.2% (n = 290,000); AID 2315, 2010; in the data active means inhibition mostly above about 28%, no sharp cut-off; inactive means mostly below about 43%; further: 0% is about no effect
TbPYK inhibitor: qHTS of Trypanosoma Brucei Inhibitors; pyruvate kinase (Trypanosoma brucei), Q57TT1; TbPYK enzyme, Kinase-Glo Plus ATP luminescence, 45 min; Potency, µM (doses to about 76.8 µM), for inactives: top-dose activity, negative = inhibition, usual class: inhibitors; actives 0.12% (n = 410,000); AID 624173, 2012; further: potency means the concentration at half of the fitted maximal effect; on the % scale 0 is the no-effect control and ±100 the full control effect; nearly all actives have a fitted effect of over 50% in size
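Readout: single end-point luminescence (Kinase-Glo Plus, 10 min). Reaction conditions were TbPYK/substrate plus 130 uM ADP, 45 min at RT, pH 7.2 TEA buffer. No-enzyme wells served as controls, and data were normalized before concentration-response fitting.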
LmPK inh: qHTS Assay for Inhibitors of Leishmania Mexicana Pyruvate Kinase (LmPK). Q27686. purified LmPK, Kinase-Glo ATP luminescence, 1 h. Potency, µM (titrated, usually from 57.5 µM), for inactives: top-dose activity change, negative = inhibition, hits mostly inhibitors. actives 0.37% (n = 290,000). AID 1721, 2009; further: potency means the concentration at half of the fitted maximal effect; on the % scale 0 is the no-effect control and ±100 the full control effect
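0.1 nM LmPK, 0.5 mM PEP, 0.1 mM ADP; 50 mM imidazole pH 7.2, 7 mM MgCl2, 50 mM KCl; 1 h RT. Kinase-Glo luminescence readout, normalized to no-enzyme (full inhibition) and uninhibited wells.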
Sm TGR block: qHTS Assay for the Inhibitors of Schistosoma Mansoni Peroxiredoxins. Potency, µM (series often up to 114 µM), without a hit: at the highest dose activity change, negative = inhibition, usual class: inhibitors. actives 3% (n = 360,000). AID 485364, 2010. purified TGR, DTNB reduction, TNB absorbance 405 nm; further: potency means the concentration at half of the fitted maximal effect; on the % scale 0 is the no-effect control and ±100 the full control effect; nearly all actives have a fitted effect of over 60% in size
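First, TGR (20 nM dispensed) and NADPH were mixed with compound. Second, a 15 min room-temperature incubation followed. Third, further NADPH and then DTNB were added to start the reaction. Finally, TNB absorbance was monitored kinetically.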
An asterisk follows results filed as active; ? = inconclusive; / = not tested or not shown; + = active, no number; [ ] = another dose, or the depositor's remark. This excerpt belongs to a sample that is enriched for hits. Unless noted, the call rests on the fitted dose curve; in most records, active means well fitted curve in the direction sought with a large enough effect; inconclusive means small, poorly fitted or top-dose-only effect, or another doubt; inactive means no such curve, though single readings can be large; an effect the other way counts as inactive or inconclusive.

SMILES	CHX counter	Giardia FBPA inh	Shiga toxin inh	TbPYK inhibitor	LmPK inh	Sm TGR block
CC(C)[C@H](NC(=O)c1ccccc1F)C(=O)Nc1ccc2c(c1)OCO2	/	/	/	-0.8%	/	-11.4%
Cc1ccccc1C(=O)Nc1cccc(OCc2cc(=O)n3cccc(C)c3n2)c1	/	/	/	-11.6%	/	-5.1%
CC(/C=N/NC(=O)CSc1ccccn1)=C\c1ccc(C(C)C)cc1	107.7*	-3.1%	+	1.4%	1.5%	-0.6%
COc1cccc(C(=O)Nc2ccc3c(c2)C(=O)c2ccccc2C3=O)c1	31.1*	-8.9%	37.6*	3.5%	-3.1%	-0.7%
Cc1ccc(NC(=O)CN(C)S(=O)(=O)c2cccs2)cc1C	35.0*	-4.6%	89.9*	-9.5%	8.7%	1.5%
CCc1cc2c(cc3c(=O)n(CC(=O)N4CCCCC4)nc(CC)n32)s1	/	/	/	3.5%	/	5.7%
O=C(Cc1ccccc1[N+](=O)[O-])OCC(=O)c1c[nH]c2ccccc12	/	/	/	-7.2%	/	4.9%
CC(C)C(=O)N1CCN(c2ccc(NC(=O)c3ccc4c(c3)OCCO4)cc2Cl)CC1	-2.1	-26.9%	-12.0	-0.8%	3.0%	-23.8%
Cc1ccc(C(=O)O)cc1NC(=S)NC(=O)c1ccc(-c2ccccc2)cc1	31.2*	-0.3%	56.5*	-1.3%	4.7%	?
Cc1ccc(C)c(Nc2nc(-c3ccccc3)c3cc(Br)ccc3n2)c1	/	/	/	4.3%	/	-3.0%
O=C(CNC(=O)c1ccco1)Nc1ccc(OC(F)F)cc1	-7.2	-5.0%	-7.9	3.7%	-6.5%	-10.5%
C#CCOC(=O)CN1C(=O)c2cccc3cccc(c23)C1=O	17.8*	5.4%	41.1	-1.7%	11.6%	-18.8%
COc1cc(OC)cc(C(=O)Nc2nnc(SCC(=O)NCc3ccco3)s2)c1	34.0*	/	96.6	-3.9%	-8.2%	?
COc1cccc(/C=C/C(=O)c2ccc3c(c2)OCO3)c1OC	/	/	/	4.8%	/	-19.4%
CCOCCCNC(=O)c1ccc(Br)cc1	26.5*	3.7%	57.2	8.5%	1.0%	11.6%
Cc1cccc(CSc2nc3c(c(=O)[nH]2)C(c2cccc(O)c2)CC(=O)N3)c1 (centres undefined)	/	/	/	-6.7%	/	-1.8%
COc1ccc(C2c3c(-c4ccccc4O)n[nH]c3C(=O)N2CCc2ccccc2)cc1 (centres undefined)	/	/	/	-4.5%	/	7.4%
COCC(=O)N1CCC(n2nccc2NC(=O)CCOc2ccccc2)CC1	23.8*	/	36.4*	-0.4%	8.3%	-0.5%
O=C(Cc1ccccc1)NCc1ccncc1	41.7*	-0.7%	67.2*	-7.0%	5.8%	-6.5%
O=C(NCc1ccccc1Cl)c1ccc(CSc2nc3ccncc3[nH]2)cc1	-3.6	6.0%	-5.0	1.3%	3.7%	-2.3%
CC(C)c1cc(C(=O)NCCc2ccccc2)no1	46.9*	1.0%	72.1*	-0.3%	0.1%	18.3%
C[C@H](CO)N1C[C@H](C)[C@@H](CN(C)C(=O)C2CCCCC2)OCc2cn(nn2)CCCC1=O	/	/	/	-6.1%	/	/
COc1ccccc1NC(=O)Nc1ccnn1C1CCN(C(=O)c2ccccn2)CC1	0.6	/	-2.3	0.4%	-4.3%	8.2%
CCOc1ccc(C2C(C(=O)Nc3ccc(OC)cc3)=C(C)Nc3nc(SCc4ccc(Cl)cc4)nn32)cc1 (centres undefined)	/	/	/	0.3%	/	6.5%
Cc1c(N=Cc2ccc(Cl)o2)c(=O)n(-c2ccccc2)n1C	-1.3	-12.9%	-4.9	-6.4%	-2.4%	22.4µM*
SMILES	CHX counter	Giardia FBPA inh	Shiga toxin inh	TbPYK inhibitor	LmPK inh	Sm TGR block
O=C(CC1NCCNC1=O)Nc1ccc2c(c1)OCCO2 (centres undefined)	15.6	4.5%	-3.2	0.3%	-1.6%	-1.3%
Cc1oc(C(C)(C)C)cc1C(=O)Nc1ccc(C(=O)O)cc1	35.8*	7.1%	47.6	3.3%	1.8%	-28.3%
CCOC(=O)c1c(C)oc2nc(C)nc(N3CCN(c4ccccc4)CC3)c12	/	/	/	0.8%	/	10.1%
Cc1ccccc1CNC(=O)C(=O)NCC(c1ccco1)S(=O)(=O)c1ccc(F)cc1 (centres undefined)	/	/	/	1.5%	/	8.91µM*
CCOC(=O)C1=C(c2ccccc2)NC(SC)=C(C#N)C1c1ccco1 (centres undefined)	-4.8	-14.6%	1.4	0.1%	3.3%	35.5µM*
COC(=O)c1cccc(NC(=O)/C=C/c2cccc([N+](=O)[O-])c2)c1	15.3*	1.6%	52.4	-3.4%	5.6%	10.0%
CC(=O)N1CCN(C(=O)c2ccco2)CC1	3.1	-3.6%	-1.7	2.1%	0.0%	-11.0%
CO[C@H]1COC(=O)C/C=C\[C@@H](C)COC(=O)[C@@H](OCc2ccccc2)/C=C\[C@@H]1C	/	2.8%[12.9 µM]	/	/	/	/
Cc1cccc(Nc2nnc(SCC(=O)NC(=O)Nc3ccc4c(c3)OCCO4)s2)c1	10.5	5.9%	-8.7	-5.8%	0.4%	-12.5%
O=C(N/N=C/c1cc([N+](=O)[O-])ccc1O)c1c[nH]c2ccccc12	-3.4	9.2%	10.7	6.7%	4.3%	7.7%
Cc1ccc(-c2cc3c(N4CCN(c5cc(C)ccc5C)CC4)nccn3n2)cc1	/	/	/	-3.1%	/	2.2%
CCOc1ccccc1-n1c(CN2CCN(C(=O)c3ccco3)CC2)nc2ccccc2c1=O	-1.1	-13.1%	-9.3	0.0%	-2.9%	25.1µM*
O=[N+]([O-])c1ccc(COc2cccc(CNc3ccc(Br)cc3)c2)cc1	-0.2	-1.9%	-2.9	1.3%	-1.7%	-5.0%
COc1cccc(C(=O)C2CCCN(C(=O)CCc3scnc3C)C2)c1 (centres undefined)	21.8*	5.6%	9.1	0.9%	1.0%	0.5%
CCCSc1nc(=O)n2cc(C)ccc2n1	33.0*	1.7%	57.1*	-1.2%	-0.2%	-2.2%
Fc1ccc(N=c2ssnc2Cl)c(F)c1	19.0*	?	42.8	14.1µM*	-26.3%	-28.4%
Cc1cc(C(=O)Nc2cccc(C(=O)O)c2)c(C)o1	2.5	-2.1%	20.2	-1.4%	-3.4%	12.0%
O=C1N=C(c2ccccc2)S/C1=C\c1cccs1	11.9	-17.9%	17.0	7.94µM*	0.4%	3.98µM*
Cc1cc2oc(=O)cc(COC(=O)c3n[nH]c4ccccc34)c2cc1C	14.8	-0.6%	18.1	-10.0%	-4.3%	-3.2%
CCOC(=O)c1cc2c(=O)n3ccccc3nc2n(CCCOC)c1=NC(=O)c1c(-c2ccccc2Cl)noc1C	/	/	/	1.9%	/	-2.7%
CCOc1ccc(C(=O)Nc2ccc3[nH]ncc3c2)cc1	18.9*	3.1%	31.8	8.1%	-4.5%	4.8%
CC(C)(C)SCCNC(=O)/C=C/c1cccc([N+](=O)[O-])c1	25.5*	-5.3%	66.4*	9.6%	-0.6%	-3.7%
